Compounds with a hit are over-represented: about 1.6% of the library has one in this group of screens.
p53ts 32C kill: p53ts cell cytotoxicity, permissive temperature | Potency, µM (top dose mostly 46.1 µM), inactives show top-dose activity change, negative = cytotoxicity, most hits filed as cytotoxic | H1299-p53A138V at 32C, ATP luminescence viability, 24 h | 0.93% of 130,000 active | AID 924;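 further: 0% = DMSO and -100% = full killing by reference compound; nearly all actives have a fitted effect of over 55% in size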
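Viability by ATPlite luminescence after 24 h compound treatment (up to 46 uM) at the permissive 32C. Cells are H1299 carrying p53 A138V. Scale runs from DMSO basal to 100 uM tamoxifen as full kill; AC50 from Hill fits.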
p53ts 39C tox: cytotoxicity in p53ts cells at nonpermissive temperature; H1299-p53A138V viability at 39C, ATP luminescence, 24 h; Potency, µM (series often up to 46.1 µM), inactives show at the top dose activity change, negative = cell killing, actives largely listed as cytotoxic; 1.5% of 130,000 active; further: on the % scale 0 is the no-effect control and ±100 the full control effect; nearly all actives have a fitted effect of over 55% in size
Peg3 imprint: induces erasure of genomic imprints in mouse ES cells | 0.02% of 110,000 active | mouse ES Peg3-LacZ reporter, beta-gal luminescence, 40 h | AID 1948 | Potency, µM (highest dose often 60.7 µM), for the others: top-dose activity change, positive = activation, usual class: activators
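Gelatin-coated wells received 300 freshly trypsinized female ES cells with a Peg3LacZ-Neo reporter on the maternal allele, then incubated 40 hours at 37C. BetaGlo was added for 5 minutes at room temperature before a single luminescence read.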
Starred values were filed as active, the others as inactive; [ ] = dose if it differs, or a comment. The call rests on the fitted dose curve; in most records, active means well fitted curve in the direction sought with a large enough effect; inconclusive means small, poorly fitted or top-dose-only effect, or another doubt; inactive means no such curve, though single readings can be large; an effect the other way counts as inactive or inconclusive. Potency means the concentration at half of the fitted maximal effect.

For Cc1ccc(C)c(S(=O)(=O)c2cn(C)c3cc(N4CCCCC4C)c(F)cc3c2=O)c1 (centres undefined) the results were p53ts 32C kill 2.3%.
Screening COCCn1c(SCC(=O)c2ccccc2)nc2cc(C(=O)NC3CCCC3)ccc2c1=O returned p53ts 32C kill 7.1%, p53ts 39C tox -0.3% and Peg3 imprint -6.1%[10.9 µM].
Screening CCc1ccc(OCC(=O)NCCN(C)C)c(Br)c1 returned p53ts 32C kill -21.4%, p53ts 39C tox -23.4% and Peg3 imprint -18.3%.
Screening Cc1oc(-c2ccc(Cl)cc2)nc1CS(=O)CC(=O)NCCc1ccccc1 (centres undefined) returned p53ts 32C kill -1.2%, p53ts 39C tox -6.0% and Peg3 imprint -13.0%[10.9 µM].
`CCCn1nnnc1SCC(=O)NCc1cccs1` gave p53ts 32C kill -1.4%, p53ts 39C tox -10.0% and Peg3 imprint 2.7%.
Screening CN(C)CCCN1c2ccccc2Sc2ccccc21 returned p53ts 32C kill 8.5%, p53ts 39C tox inconclusive and Peg3 imprint -14.4%.
`CN(C)c1ccc(-c2nc(N(C)C)c3ccccc3n2)cc1` gave p53ts 32C kill -16.9%, p53ts 39C tox -23.4% and Peg3 imprint -8.2%.
CCOC(=O)c1ccc(NC(=O)c2nsc3ccccc23)cc1 was read as p53ts 32C kill inconclusive, p53ts 39C tox 12.6µM* and Peg3 imprint -47.2%[10.9 µM].
Screening CCc1ccc(C(=O)COC(=O)C(Cc2c[nH]c3ccccc23)NC(=O)c2ccc(CC)cc2)cc1 (centres undefined) returned p53ts 32C kill 16.1%, p53ts 39C tox -15.9% and Peg3 imprint -12.2%[10.9 µM].
`CN(C)C(=O)c1ccc(-c2nc(Nc3ccncc3)c3ccccc3n2)cc1` gave p53ts 32C kill inconclusive, p53ts 39C tox inconclusive and Peg3 imprint -7.1%.
Screening CCN(Cc1ccccc1)C(=O)c1c(C)oc2ncn(C)c(=O)c12 returned p53ts 32C kill -4.1%, p53ts 39C tox 1.2% and Peg3 imprint 19.5%[10.9 µM].
Screening COc1ccccc1NC(=O)C1=C(C)Nc2nc(SCc3ccccc3F)nn2C1c1ccncc1 (centres undefined) returned p53ts 32C kill 1.1%, p53ts 39C tox -15.1% and Peg3 imprint 5.9%[10.9 µM].
Screening CCOC(=O)CSc1nc2ccc(NC(=O)c3ccccc3F)cc2s1 returned p53ts 32C kill inconclusive, p53ts 39C tox -6.9% and Peg3 imprint -19.8%[10.9 µM].
Screening Cc1ccc(Nc2nc3nonc3nc2Nc2cccc(C(F)(F)F)c2)cc1Cl returned p53ts 32C kill 12.6µM*, p53ts 39C tox 10µM* and Peg3 imprint -29.8%[10.9 µM].
Screening CCOC(=O)c1cnc2ccc(C(=O)OC)cc2c1Nc1ccc(N2CCOCC2)cc1 returned p53ts 32C kill inconclusive, p53ts 39C tox 12.6µM* and Peg3 imprint -17.0%[10.9 µM].
`CCOc1cc(CNCCSc2nnnn2-c2ccccc2)ccc1OC` gave p53ts 32C kill inconclusive, p53ts 39C tox -2.5% and Peg3 imprint -18.4%[10.9 µM].
Screening Cc1ccc(N(CC(=O)N2CCN(c3cc(C)ccc3C)CC2)S(=O)(=O)c2c(C)nn(C)c2C)cc1 returned p53ts 32C kill 31.3%, p53ts 39C tox -11.3% and Peg3 imprint -16.4%[10.9 µM].
For COc1cc(OC)c(NC(=O)N2CCc3c([nH]c4ccccc34)C2c2ccccc2F)cc1Cl (centres undefined) the results were p53ts 32C kill 6.1%, p53ts 39C tox 0.9% and Peg3 imprint 4.1%[10.9 µM].
CCc1ccc(OCC(=O)Nc2ncn[nH]2)c(Br)c1 was read as p53ts 32C kill 1.58µM*, p53ts 39C tox 1.58µM* and Peg3 imprint -22.0%[10.9 µM].
COCCn1c(C)cc(O)c(C(c2ccc(Cl)cc2)N2CCCCC2)c1=O (centres undefined) was read as p53ts 32C kill 7.2%, p53ts 39C tox 20.6% and Peg3 imprint 11.2%[10.9 µM].
For COc1cccc(C(=O)Nc2ccccc2OCc2cc(=O)n3ccccc3n2)c1 the results were p53ts 32C kill -8.3%, p53ts 39C tox 9.4% and Peg3 imprint 7.8%[10.9 µM].
For Cc1ccc(NS(=O)(=O)c2ccc(NC(=O)N3CCCC3)cc2)cc1C the results were p53ts 32C kill 1.7%, p53ts 39C tox -25.1% and Peg3 imprint -9.2%[10.9 µM].
For Cc1nc2c(c(C)c1CCC(=O)NCc1ccc(Cl)cc1)c(=O)n(C)c(=O)n2C the results were p53ts 32C kill 17.9%, p53ts 39C tox -12.8% and Peg3 imprint 17.6%[10.9 µM].
For Cc1ccc(OCCOCCn2c(-c3ccc(Cl)cc3)nc3ccccc3c2=O)cc1 the results were p53ts 32C kill 6.6%, p53ts 39C tox 27.8% and Peg3 imprint -13.3%[10.9 µM].
For COc1ccc(CNc2nc(-c3ccc(C(=O)N(C)C)cc3)nc3ccccc23)c(OC)c1 the results were p53ts 32C kill -20.9%, p53ts 39C tox -16.3% and Peg3 imprint -9.3%.
CCN(CC)CCC[C@H](C)Nc1c2ccc(Cl)cc2nc2ccc(OC)cc12 was read as p53ts 32C kill 5.01µM*, p53ts 39C tox 10µM* and Peg3 imprint -10.3%[16.8 µM].
For Cc1ccc(NC2=CC(=O)C(=O)c3ccccc32)cc1 the results were p53ts 32C kill inconclusive and p53ts 39C tox 3.16µM*.
Screening Cc1cccc(C(=O)Nc2ccccc2OCc2cc(=O)n3ccccc3n2)c1 returned p53ts 32C kill -6.7%, p53ts 39C tox -5.3% and Peg3 imprint 6.9%[10.9 µM].
`Cc1cccc(-n2ncc3c(NC4CCCC4)ncnc32)c1` gave p53ts 32C kill 12.6µM*, p53ts 39C tox 7.94µM* and Peg3 imprint 18.5%[10.9 µM].
Cc1ccccc1NC(=O)c1cnc2ccccn2c1=O was read as p53ts 32C kill 10µM* and p53ts 39C tox 15.8µM*.
CC(C)(C)c1cc(Br)ccc1OCC(=O)Nc1ncn[nH]1 was read as p53ts 32C kill 12.4%, p53ts 39C tox 2.8% and Peg3 imprint -11.7%.
For CCCc1nnc(NC(=O)c2nc(S(=O)(=O)Cc3ccc(C)cc3)ncc2Cl)s1 the results were p53ts 32C kill inconclusive, p53ts 39C tox inconclusive and Peg3 imprint -12.9%[10.9 µM].
O=c1c(-c2ccc(F)cc2)nc2cnc(N3CCNCC3)nc2n1-c1ccccc1 was read as p53ts 32C kill 12.6µM*, p53ts 39C tox inconclusive and Peg3 imprint -29.8%.
COc1cc(Cn2c(=O)sc3ccccc32)ccc1OCCC(C)C was read as p53ts 32C kill 2.3%, p53ts 39C tox -5.9% and Peg3 imprint 5.0%[10.9 µM].
Screening CCC(C)c1ccc(OCC(=O)Nc2ccc(-c3nc4ncccc4o3)cc2)cc1 (centres undefined) returned p53ts 32C kill inconclusive, p53ts 39C tox 10µM* and Peg3 imprint -17.7%[10.9 µM].
Screening CN(C)c1ccc(-c2nc(NCc3cccnc3)c3ccccc3n2)cc1 returned p53ts 32C kill 5.01µM*, p53ts 39C tox 3.98µM* and Peg3 imprint -47.2%.
`Cc1cc(N2CCN(C)CC2)nc2ccc(NC(=O)Nc3ccc(Cl)cc3)cc12` gave p53ts 32C kill -13.6%, p53ts 39C tox -11.1% and Peg3 imprint -5.6%[10.9 µM].
`O=C(Nc1ccc(Cl)cn1)c1cc2ccccc2o1` gave p53ts 32C kill 12.6µM*, p53ts 39C tox inconclusive and Peg3 imprint -60.2%.
COC(=O)c1ccc(Cn2c(SCc3cccc(C)c3)nc3ccncc32)cc1 was read as p53ts 32C kill 25.1µM*, p53ts 39C tox inconclusive and Peg3 imprint -9.8%[10.9 µM].
For Cc1cccc(-n2ncc3c(N4CCN(c5ccccc5)CC4)ncnc32)c1 the results were p53ts 32C kill 4.2%, p53ts 39C tox -5.5% and Peg3 imprint -13.3%[10.9 µM].

Assay outcomes deposited in PubChem BioAssay by National Center for Advancing Translational Sciences (NCATS).
